This note sets out measurements from PubChem BioAssay (Tox21).

Structures are written as SMILES. Inconclusive results are not listed. Activity calls are given as the source filed them. Calls come from the whole dose curve; as a rule, active = well fitted curve in the direction sought with a large enough effect in the repeat runs; inconclusive = weak or mixed curves; inactive = no such curve, though single readings can be large; an effect the other way counts as inactive or inconclusive.

The nature of test [1]: qHTS RealTime-Glo MT Cell Viability Assay in HEK293 cells - 16 hour (AID 1224872). For activity change, negative = cytotoxicity: top concentration of the series differs between compounds. Note: nearly all actives have a fitted effect of over 50% in size. Note: potency is the fitted concentration of half-maximal effect. Particulars: RealTime-Glo luminescence; series mostly up to 76.8 µM. Summed up: (§1)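 Tox21 10K qHTS, HEK293, 600 cells/well, RealTime-Glo reagent co-dispensed with cells; 5 h preincubation, compound by pintool, 37 C, luminescence at 0–40 h.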
Test [2] is described as follows: qHTS RealTime-Glo MT Cell Viability Assay in HEK293 cells - 40 hour (AID 1224874). Note: nearly all actives have a fitted effect of over 50% in size. As to conditions: RealTime-Glo luminescence; max response: active compounds read low. Summed up:
(§2)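 600 cells/well were plated with the nonlytic NanoLuc/prosubstrate reagent, pre-incubated 5 h, then given 23 nL of compound in DMSO. Incubation at 37 C for 40 h, with luminescence from viable-cell-reduced substrate read repeatedly from 0 h.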

Test [3] can be described thus: A CellTox Green Cytotoxicity Assay to monitor cytotoxicity in HEK293 cells - 24 hour (AID 1224875). Note: nearly all actives have a fitted effect of over 45% in size. As to conditions: CellTox Green fluorescence; series mostly up to 76.8 µM. The procedure, abridged: (§3)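 HEK293 cells, 600/well, were preincubated 5 hours and then exposed to compounds at 37 C for up to 40 hours. A cell-impermeant cyanine dye staining dead-cell DNA was read by fluorescence at 0, 8, 16, 24, 32 and 40 h time points.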

The nature of test [4]: A CellTox Green Cytotoxicity Assay to monitor cytotoxicity in HepG2 cells - 16 hour (AID 1224876). Note: nearly all actives have a fitted effect of over 45% in size. As to conditions: CellTox Green fluorescence; series mostly up to 76.8 µM. The procedure, abridged:
(§4)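 HepG2 cells, 600/well, preincubated 5 h with CellTox Green dye, then exposed to Tox21 compounds in DMSO at 37 C for up to 40 h. Dead-cell DNA fluorescence read at the indicated time point.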

Test [5] is described as follows: qHTS RealTime-Glo MT Cell Viability Assay in HepG2 cells - 32 hour (AID 1224877). Note: nearly all actives have a fitted effect of over 55% in size. As to conditions: RealTime-Glo luminescence; series mostly up to 76.8 µM. The procedure, abridged: (§5)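 Cells + NanoLuc/prosubstrate dispensed (600 cells/well) → 5 h at 37 C/5% CO2 → compounds in DMSO transferred → 40 h incubation at 37 C, luminescence read at 0, 8, 16, 24, 32, 40 h.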

The nature of test [6]: A CellTox Green Cytotoxicity Assay to monitor cytotoxicity in HepG2 cells - 24 hour (AID 1224878). Note: nearly all actives have a fitted effect of over 45% in size. Particulars: CellTox Green fluorescence; series mostly up to 76.8 µM. The procedure, abridged:
as §4

Test [7] is described as follows: A CellTox Green Cytotoxicity Assay to monitor cytotoxicity in HepG2 cells - 40 hour (AID 1224879). Note: nearly all actives have a fitted effect of over 40% in size. Particulars: CellTox Green fluorescence; series mostly up to 76.8 µM. Summed up:
as §4

A short description of test [8]: qHTS RealTime-Glo MT Cell Viability Assay in HEK293 cells - 0 hour (AID 1224880). Note: top concentration of the series differs between compounds; nearly all actives have a fitted effect of over 45% in size. As to conditions: RealTime-Glo luminescence; series mostly up to 76.8 µM. The procedure, abridged: as §2
Test [9] is described as follows: A CellTox Green Cytotoxicity Assay to monitor cytotoxicity in HEK293 cells - 32 hour (AID 1224881). Note: nearly all actives have a fitted effect of over 40% in size. Particulars: CellTox Green fluorescence; series mostly up to 76.8 µM. Summed up: as §3
Test [10] is described as follows: A CellTox Green Cytotoxicity Assay to monitor cytotoxicity in HepG2 cells - 0 hour (AID 1224882). Note: nearly all actives have a fitted effect of over 35% in size. As to conditions: CellTox Green fluorescence; series mostly up to 76.8 µM. Summed up:
as §4

Test [11] can be described thus: A CellTox Green Cytotoxicity Assay to monitor cytotoxicity in HepG2 cells - 32 hour (AID 1224883). Note: nearly all actives have a fitted effect of over 50% in size. As to conditions: CellTox Green fluorescence; series mostly up to 76.8 µM. Summed up:
as §4

Test [12] can be described thus: A CellTox Green Cytotoxicity Assay to monitor cytotoxicity in HEK293 cells - 8 hour (AID 1224884). Note: nearly all actives have a fitted effect of over 35% in size. Particulars: CellTox Green fluorescence; series mostly up to 76.8 µM. The procedure, abridged: as §3
Test [13] is described as follows: qHTS RealTime-Glo MT Cell Viability Assay in HepG2 cells - 16 hour (AID 1224885). Note: nearly all actives have a fitted effect of over 50% in size. As to conditions: RealTime-Glo luminescence; series mostly up to 76.8 µM. Summed up:
as §5

Test [14] is described as follows: qHTS RealTime-Glo MT Cell Viability Assay in HEK293 cells - 24 hour (AID 1224886). For activity change, negative = cytotoxicity: top concentration of the series differs between compounds. Note: nearly all actives have a fitted effect of over 50% in size. Note: potency is the fitted concentration of half-maximal effect. Particulars: RealTime-Glo luminescence; series mostly up to 76.8 µM. The procedure, abridged:
as §1

The nature of test [15]: qHTS RealTime-Glo MT Cell Viability Assay in HEK293 cells - 8 hour (AID 1224887). For activity change, negative = cytotoxicity: top concentration of the series differs between compounds. Note: nearly all actives have a fitted effect of over 50% in size. Note: potency is the fitted concentration of half-maximal effect. Particulars: RealTime-Glo luminescence; series mostly up to 76.8 µM. The procedure, abridged: as §2
Test [16] is described as follows: A CellTox Green Cytotoxicity Assay to monitor cytotoxicity in HEK293 cells - 16 hour (AID 1224888). Note: nearly all actives have a fitted effect of over 35% in size. Particulars: CellTox Green fluorescence; series mostly up to 76.8 µM. Summed up: as §3
The nature of test [17]: A CellTox Green Cytotoxicity Assay to monitor cytotoxicity in HepG2 cells - 8 hour (AID 1224890). Note: nearly all actives have a fitted effect of over 45% in size. Particulars: CellTox Green fluorescence; series mostly up to 76.8 µM. Summed up: as §4
A short description of test [18]: qHTS RealTime-Glo MT Cell Viability Assay in HepG2 cells - 8 hour (AID 1224873). Note: nearly all actives have a fitted effect of over 55% in size. Particulars: RealTime-Glo luminescence; series mostly up to 76.8 µM. The procedure, abridged: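 HepG2 cells mixed with RealTime-Glo MT reagents (NanoLuc plus cell-permeant prosubstrate) were seeded at 600 cells/well, incubated 5 h at 37 C/5% CO2, then pinned with compounds in DMSO; nonlytic luminescence tracked viability during 40 h treatment.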

Test [19] in a line: qHTS RealTime-Glo MT Cell Viability Assay in HepG2 cells - 0 hour (AID 1224889). Note: nearly all actives have a fitted effect of over 50% in size. Particulars: RealTime-Glo luminescence; series mostly up to 76.8 µM. Summed up: as §5
% is set by controls: 0 for no effect and ±100 for the full control effect.

As to `Cc1c(N)cccc1N`, the Potency entry in [1], in test [3], in test [4], in test [5], in [6] and in [7] was “inactive” throughout. Also, the Potency entry in test [9], in test [10], in [11], in test [12], in test [14] and in test [15] was “inactive” in each case. Moreover, the Potency entry in test [16] and in test [17] was “inactive” throughout. In addition, in [2], the max response is 12.2% (inactive). Also, the outcome in test [8] and in test [13] was inactive.

On to `CC(C)(C)C1CCCCC1=O` (stereo not given), for which the Potency entry in [1], in test [3], in test [4], in test [6], in [7] and in test [9] was “inactive” each time. Moreover, the Potency result in [10], in test [11], in test [12], in [14], in [15] and in [16] was “inactive” each time. The Potency result in [17] is “inactive”. Besides, in test [2], the max response was 10.3% (inactive). Moreover, the outcome in [8] and in test [13] was inactive.

Turning to `C[C@@H]1CN(c2c(F)c(N)c3c(=O)c(C(=O)O)cn(C4CC4)c3c2F)C[C@H](C)N1`, the activity change, negative = cytotoxicity is -1.59% [at 15.8 µM] (inactive) in [1]; -2.5% [at 15.8 µM] (inactive) in test [8]; 4.31% [at 15.8 µM] (inactive) in test [14]; 0.0014% [at 15.8 µM] (inactive) in test [15]; 5.84% [at 15.8 µM] (inactive) in [19]. In addition, the viability change, negative = cytotoxic in test [18] is 0.974% [at 15.8 µM] (inactive). Also, the max response in [2] was -0.345% (inactive). The activity change is 0.48% [at 15.8 µM, active compounds read high] (inactive) in test [3] and -0.126% [at 15.8 µM, active compounds read high] (inactive) in [16]. Also, the cytotoxicity increase in test [4] is -2.88% [at 15.8 µM] (inactive); in test [7] it was -1.78% [at 15.8 µM] (inactive); in [9] it was 5.84% [at 15.8 µM] (inactive); in test [11], -7.06% [at 15.8 µM] (inactive); in test [12] it was -0.635% [at 15.8 µM] (inactive); in [17], 0.794% [at 15.8 µM] (inactive). For the same compound, the values for the cytotoxicity in test [6] and in test [10] were -3.54% [at 15.8 µM] (inactive) and 5.9% [at 15.8 µM] (inactive), respectively. In addition, in test [13], the activity change, negative = cytotoxic was 0.182% [at 15.8 µM] (inactive).

Consider `C=CCCCCCCCCO`, for which the Potency result in [1], in [4], in [5], in test [10], in test [12] and in [14] was “inactive” each time. Moreover, the Potency entry in test [15], in [16] and in [17] was “inactive” throughout. Also, the max response in [2] is -15.3% (inactive). Also, the call in test [13] was inactive.

For the compound `CC1=C2[C@H](/C=C(\C)C(=O)O)CC[C@@H](C)[C@H]2CC1`, the results for the Potency in test [1], in [14] and in test [15] were 36 µM (active), 36 µM (active) and 25.5 µM (active), respectively. Moreover, the outcome in test [18] and in [13] was inactive. Besides, the Potency entry in test [4], in [5], in test [6], in test [10], in test [11] and in test [19] was “inactive” in each case. In addition, the Potency result in test [17] was “inactive”.

As to `Cc1ccc(C(C)C)cc1O`, the Potency result in [1], in test [3], in test [12], in test [14], in [15] and in test [16] was “inactive” each time. In addition, the Potency result in [19] and in test [17] was “inactive” each time. The compound was classed as inactive in test [18], in test [8] and in [13]. The max response in test [2] was -12% (inactive).

Regarding `CCOC(=O)C1CC(=O)C(=C(O)C2CC2)C(=O)C1` (stereo not given), the Potency result in test [1], in test [4], in test [5], in test [6], in test [7] and in test [9] was “inactive” in each case. The Potency entry in test [10], in [11], in test [14], in test [15], in test [16] and in test [19] was “inactive” each time. Besides, in test [17], the Potency entry was “inactive”. The result in [18] and in [13] was inactive. Moreover, the max response in test [2] is 0.979% (inactive).

For `CC(C)c1ccccc1`, the Potency entry in test [1], in [4], in test [5], in test [6], in [7] and in [9] was “inactive” each time. In addition, the Potency result in test [10], in test [12], in [14], in [15], in test [16] and in test [19] was “inactive” throughout. Also, in [17], the Potency result was “inactive”. Also, the call in test [18], in test [8] and in [13] was inactive. Moreover, the max response in [2] was 1.09% (inactive).

Regarding `CCCCCCCCCC/C=C/C#N`, the Potency result in [1], in [4], in [6], in test [9], in test [10] and in [11] was “inactive” in each case. Further, the Potency result in test [12], in [14], in [15], in test [16] and in [17] was “inactive” throughout. The result in [18], in test [8] and in test [13] was inactive. Besides, in [2], the max response was 4.49% (inactive).

With `Cc1cc2nc(N)sc2cc1C`, the Potency result in test [1], in test [3], in test [4], in test [5], in test [6] and in test [9] was “inactive” throughout. Further, the Potency result in [10], in [11], in test [12], in test [14], in test [15] and in [16] was “inactive” each time. For the same compound, the Potency entry in test [19] and in [17] was “inactive” each time. Also, the call in test [18], in [8] and in test [13] was inactive. Besides, the max response in test [2] was -0.484% (inactive).

Take `O=C(O)c1ccccc1Nc1cc(Cl)ccc1C(=O)O`: the activity change, negative = cytotoxicity was 1.77% [at 15.8 µM] (inactive) in [1]; -6.06% [at 15.8 µM] (inactive) in test [8]; 7.65% [at 15.8 µM] (inactive) in [14]; -4.99% [at 15.8 µM] (inactive) in test [15]; -2.93% [at 15.8 µM] (inactive) in test [19]. Besides, in test [18], the viability change, negative = cytotoxic was 0.891% [at 15.8 µM] (inactive). The max response in test [2] was 2.59% (inactive). Besides, the cytotoxicity increase in [4] is 1.42% [at 15.8 µM] (inactive); in test [7], 28.2% [at 15.8 µM] (inactive); in test [9] it was -11.6% [at 15.8 µM] (inactive); in test [11], 20.7% [at 15.8 µM] (inactive); in test [12] it was -18.6% [at 15.8 µM] (inactive); in [17], 7.19% [at 15.8 µM] (inactive). Moreover, the activity change, negative = cytotoxic is -8.29% [at 15.8 µM] (inactive) in test [5] and 0.467% [at 15.8 µM] (inactive) in [13]. Besides, the cytotoxicity is 9.31% [at 15.8 µM] (inactive) in test [6] and -1.43% [at 15.8 µM] (inactive) in [10]. In addition, the activity change in test [16] was -3.78% [at 15.8 µM, active compounds read high] (inactive).
